Screening results as filed in PubChem.
Compounds with a hit are over-represented: about 19% of the library has one in this group of screens.
TGFb inhibitor: inhibitors of TGF-b signaling; HepG2 CAGA-GFP TGF-b/SMAD3 reporter, GFP fluorescence, 18 h; TGF-beta stimulated, 500 pg/mL final; Potency, µM (highest dose often 46.1 µM), for inactives: at the highest dose activity, negative = inhibition, hits mostly inhibitors; actives 1.2% (n = 410,000); note: potency is the fitted concentration of half-maximal effect; % is set by controls: 0 for no effect and ±100 for the full control effect; nearly all actives have a fitted effect of over 65% in size
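Inhibition of TGF-beta-driven CAGA-GFP reporter expression in HEPG2 cells is measured by cellular GFP fluorescence after 18 h stimulation with 500 pg/mL recombinant TGF-beta in 1% FBS medium at 37 degrees C.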
IL-1B inflam inh: inflammasome signaling inhibition, IL-1 beta readout; THP-1 LPS/ATP IL-1B secretion, AlphaLISA, 16 h; stronger effect = lower value; activity change, % at 57.5 µM; actives 4.7% (n = 360,000); AID 743279; in the data active = activity change below about -50%; inconclusive = mostly about -30% to -49%; note: % is set by controls: 0 for no effect and ±100 for the full control effect
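THP-1 cells pretreated 1 hr with compounds (up to 57.5 uM final), then stimulated with LPS (250 ng/mL final) plus ATP (1.25 mM final); secreted IL-1B measured by AlphaLISA after 16 hr, decreased signal indicating inhibition.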
S-ASM inh: inhibitors of human secretory acid sphingomyelinase. P17405. placental ASM, HMU-PC fluorogenic substrate, 60 min. Potency, µM (top dose mostly 57.5 µM), without a hit: at the top dose activity change, negative = inhibition, most hits filed as inhibitors. actives 0.006% (n = 340,000). AID 504937; note: potency is the fitted concentration of half-maximal effect
Target sequence (P17405 47-631 limits assumed): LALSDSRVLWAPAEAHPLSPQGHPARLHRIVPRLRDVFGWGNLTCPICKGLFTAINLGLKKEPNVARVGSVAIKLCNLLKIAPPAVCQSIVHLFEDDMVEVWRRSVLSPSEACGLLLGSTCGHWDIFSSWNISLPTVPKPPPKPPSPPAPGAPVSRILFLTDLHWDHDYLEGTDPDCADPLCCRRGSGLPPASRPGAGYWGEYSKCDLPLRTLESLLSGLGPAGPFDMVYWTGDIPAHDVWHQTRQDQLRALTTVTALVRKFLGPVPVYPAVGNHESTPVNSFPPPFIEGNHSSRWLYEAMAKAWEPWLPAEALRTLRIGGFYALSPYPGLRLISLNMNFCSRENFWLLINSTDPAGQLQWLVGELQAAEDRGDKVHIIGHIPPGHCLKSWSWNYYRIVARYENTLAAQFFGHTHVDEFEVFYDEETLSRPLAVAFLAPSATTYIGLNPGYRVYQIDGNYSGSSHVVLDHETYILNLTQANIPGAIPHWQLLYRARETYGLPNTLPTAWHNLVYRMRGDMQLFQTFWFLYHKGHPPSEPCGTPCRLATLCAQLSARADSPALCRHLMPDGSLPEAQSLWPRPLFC
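Fluorescence read-out (Ex 386 nm, Em 447 nm) after stopping the reaction at pH 10. Enzyme: ASM from human placenta; substrate HMU-PC0, 9 uM final; 60 min, 37 °C. Compound preincubation 10 min, ambient temperature.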
DT40 TDP1 no CPT: qHTS for Inhibitors of human tyrosyl-DNA phosphodiesterase 1 (TDP1): qHTS in cells in absence of CPT; actives 15% (n = 420,000); DT40 Tdp1-/- hTDP1 cells, no CPT, ATP luminescence, 48 h; Potency, µM (doses to about 46.2 µM), for the others: at the highest dose activity change, negative = growth inhibition, hits mostly inhibitors; AID 686978, 2013; note: potency is the fitted concentration of half-maximal effect; % is set by controls: 0 for no effect and ±100 for the full control effect; nearly all actives have a fitted effect of over 55% in size
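Luminescent ATP content (CellTiter-Glo) served as the growth readout. Knockout chicken DT40 cells expressing human TDP1 were exposed to compounds without camptothecin for a minimum 48 hr at 37 °C.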
TDP1 cell CPT: growth inhibition of DT40 Tdp1-/-;hTDP1 cells with camptothecin (screen for TDP1 inhibitors) | chicken DT40 Tdp1-/-;hTDP1 cells + 20 nM CPT, ATP luminescence, 48 h | Potency, µM (top dose mostly 46.2 µM), without a hit: top-dose activity change, negative = growth inhibition, actives largely listed as inhibitors | actives 12% (n = 420,000); note: potency is the fitted concentration of half-maximal effect; % is set by controls: 0 for no effect and ±100 for the full control effect; nearly all actives have a fitted effect of over 55% in size
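Cell growth measured by CellTiter-Glo luminescence after a minimum 48 h, 37 C compound exposure with 20 nM CPT in Tdp1-knockout DT40 cells stably expressing hTDP1, seeded 400/well; qHTS titration format.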
HepG2 viability: HepG2 cytotoxicity, counter-screen for TGF-b inhibitors | HepG2 CAGA-GFP viability, ATP luminescence, 18 h | Potency, µM (series often up to 46.1 µM), without a hit: at the top dose activity change, negative = cytotoxicity, actives largely listed as cytotoxic | actives 0.76% (n = 410,000) | AID 588856; note: potency is the fitted concentration of half-maximal effect
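CellTiter-Glo luminescence gave cytotoxicity after 18 hours at 37 degrees C. The cells were HepG2 CAGA-GFP in 1% FBS DMEM, stimulated with 500 pg/mL TGF-beta after compound addition. %Activity was normalised to no-cell wells (complete cell-killing) and DMSO (no toxicity), and curves were fitted and classified.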
An asterisk follows results filed as active; i = inactive; u = inconclusive; x = no result shown. Unless noted, calls come from the whole dose curve; as a rule, active = well fitted curve in the direction sought with a large enough effect; inconclusive = small, poorly fitted or top-dose-only effect, or another doubt; inactive = no such curve, though single readings can be large; an effect the other way counts as inactive or inconclusive.

SMILES | TGFb inhibitor | IL-1B inflam inh | S-ASM inh | DT40 TDP1 no CPT | TDP1 cell CPT | HepG2 viability
CCc1ccccc1N(C)C(=O)c1cn(CC(C)C)c(=O)c2cc(OC)c(OC)cc12 | u | x | x | 10µM* | 10µM* | -29%
Cc1cc(Cl)ccc1NC(=O)CN1C(=O)CSc2ccc(S(=O)(=O)N(C)C)cc21 | -30% | x | x | -28% | u | -9%
CC(NC(=O)c1cnn2c1NC(=C1CC1)C=C2C(F)F)c1ccncc1 (stereo not drawn) | -3% | x | x | -8% | -21% | -3%
CCc1cc(C(=O)N2CCN(S(=O)(=O)c3ccc(Cl)cc3)CC2)sc1C | 2% | -8 | -5% | u | u | -5%
Cc1ccc(-c2nc3ccc(C)cn3c2Cc2ccsc2)cc1 | -20% | -29 | x | 15µM* | u | -28%
Nc1ccc(SCc2cccnc2)cc1 | 7% | 9 | 5% | -20% | -1% | 12%
N#Cc1cc(C(=O)c2cc(F)ccc2O)cn(-c2nccs2)c1=O | 9% | 23 | -3% | u | -18% | -28%
Nc1nc(CN2CCOCC2)cs1 | -3% | 10 | -2% | 29µM* | u | -1%
CC1CCN(c2nc(-c3ccccc3O)nc3ccccc23)CC1 | -1% | 25 | -17% | u | u | 3%
CCOc1ccccc1NC(=O)CN1Cc2ccccc2C1=O | 15% | x | x | 2% | 5% | 1%
COc1cc(/C=C/c2nc3cc(Cl)ccc3c(=O)n2-c2ccc(C)cc2C)cc(OC)c1OC | u | x | x | u | 16µM* | -18%
CC(On1nnc2ccccc21)C(=O)N1CCN(Cc2ccccc2)CC1 (stereo not drawn) | -21% | -6 | 0% | -25% | 1% | -25%
CCCCn1c(SCC(=O)c2ccccc2)nc2ccsc2c1=O | u | -59* | -2% | 18µM* | u | -18%
CCN(Cc1ccncc1)Cc1nc(-c2ccc(C(=O)OC)cc2)no1 | 12% | 24 | 6% | 21µM* | u | -12%
Fc1ccccc1N1CCN(c2ncc3c(n2)CCN(Cc2cc(Br)cs2)C3)CC1 | u | x | x | -25% | u | -5%
Cc1ccc(C(C)(c2ccc(N)cc2)c2ccc(N)cc2)cc1 | -4% | 1 | -5% | -25% | 5% | 15%
CCC(=O)N1CCc2cc(S(=O)(=O)Nc3ccc4c(c3)OCCO4)ccc21 | -10% | u | -2% | 5.2µM* | 9.2µM* | 0%
COc1ccc(C2CC(C(F)(F)F)n3nc(C(=O)NCc4cn(C)nc4C)c(Cl)c3N2)cc1 (stereo not drawn) | u | -20 | -5% | 10µM* | 13µM* | -21%
COc1ccc(O)c(/C=N/Nc2nc(C)cc(-c3ccccc3)n2)c1 | u | 33 | -9% | u | u | -43%
Cc1cc(Cl)ccc1C(=O)C1CCCN(C(=O)c2snnc2C)C1 (stereo not drawn) | 6% | 12 | 3% | u | u | 5%
O=C(c1ccc(S(=O)(=O)N2CCOCC2)cc1)N1CCOCC1 | 4% | 4 | 1% | 7% | -15% | -1%
COc1ccc(OC)c(Nc2ncc3c(n2)CCN(Cc2cc(OC)c(OC)c(OC)c2)C3)c1 | 1% | x | x | 7.3µM* | 5.8µM* | -4%
CCc1nc2c(OCC(=O)c3ccc(Cl)cc3Cl)cccn2c1N(C=O)Cc1ccccc1 | u | -8 | x | u | 21µM* | -32%
O=C(Oc1ccc2c(c1)O/C(=C\c1ccncc1)C2=O)c1cccs1 | 42% | -5 | -7% | u | u | -16%
COCC(C)NC(=O)c1cc2c(ccc3ccccc32)oc1=O (stereo not drawn) | -6% | 24 | i | u | u | -22%
SMILES | TGFb inhibitor | IL-1B inflam inh | S-ASM inh | DT40 TDP1 no CPT | TDP1 cell CPT | HepG2 viability
Cc1ccc(-c2cc(C(=O)N3CC4(C)CC3CC(C)(C)C4)no2)cc1 (stereo not drawn) | -1% | 17 | -6% | 10µM* | 18µM* | 2%
COC(=O)c1c(SCC(=O)Nc2ccccc2OC)[nH]c2ccccc2c1=O | u | x | x | u | 23µM* | -20%
CCc1nc2c(OCc3ccc(Cl)cc3)cccn2c1N(C=O)Cc1ccccc1 | u | -14 | x | 23µM* | u | -4%
O=C(COC(=O)c1c(Cl)cccc1Cl)NCC1CCCO1 (stereo not drawn) | 1% | -12 | -1% | 6% | 7% | 1%
Cn1c(CNc2ccc(Cl)cc2)nc2ccccc21 | -33% | 10 | 2% | u | 16µM* | -8%
CCN1/C(=C/c2ccc3cc(C)ccc3[n+]2CC)Sc2cc(C)ccc21 | 120% | -107* | -18% | 0.013µM* | 0.29µM* | -77%
CCOc1ccc(S(=O)(=O)NCc2ccccn2)c(C)c1C | -13% | 48 | -1% | -18% | 23µM* | -14%
CC(NC(=O)CCc1nnc(-c2ccc(-c3ccccc3)cc2)o1)c1nccs1 (stereo not drawn) | -16% | -15 | -3% | 21µM* | 26µM* | -4%
COc1ccc(-c2[nH]ncc2CN(C)Cc2ccccn2)c(OC)c1 | -24% | 23 | 0% | u | -20% | 12%
S=C(NCCc1ccccc1)Nc1ccc(Br)cn1 | 7% | 65 | -16% | 15µM* | u | -14%
O=C(C1CCCC1)N1CCC(CO)(Cc2ccccc2Cl)CC1 | -11% | u | 2% | u | u | 3%
COc1cc2cc(CN(Cc3cccs3)C(=S)Nc3ccc(C)cc3)c(=O)[nH]c2cc1OC | 0% | -9 | -18% | 16µM* | 26µM* | 3%
